Here are results for twelve compounds from ChEMBL document CHEMBL3988442, “University of Dundee, Small-Polar-MMV Screening Library” (2021).

The structures appear in SMILES notation. For part of these data: Potency and affinity values are given separately.

Holding throughout (parameters): scale not given: direction of the effect not stated beside the values
Assay [1] concerns the target Protein translocase subunit SecA (Escherichia coli (strain K12)) (UniProt P10408). Put plainly: Assay to Identify E. coli SecA ATPase Inhibitors. Format: functional. To be noted: 30 µM.
The target in assay [2] is T1, Ubiquitin-activating enzyme e1, putative (Leishmania donovani (strain BPK282A1)) (UniProt E9BSI1).
T1 sequence (whole entry): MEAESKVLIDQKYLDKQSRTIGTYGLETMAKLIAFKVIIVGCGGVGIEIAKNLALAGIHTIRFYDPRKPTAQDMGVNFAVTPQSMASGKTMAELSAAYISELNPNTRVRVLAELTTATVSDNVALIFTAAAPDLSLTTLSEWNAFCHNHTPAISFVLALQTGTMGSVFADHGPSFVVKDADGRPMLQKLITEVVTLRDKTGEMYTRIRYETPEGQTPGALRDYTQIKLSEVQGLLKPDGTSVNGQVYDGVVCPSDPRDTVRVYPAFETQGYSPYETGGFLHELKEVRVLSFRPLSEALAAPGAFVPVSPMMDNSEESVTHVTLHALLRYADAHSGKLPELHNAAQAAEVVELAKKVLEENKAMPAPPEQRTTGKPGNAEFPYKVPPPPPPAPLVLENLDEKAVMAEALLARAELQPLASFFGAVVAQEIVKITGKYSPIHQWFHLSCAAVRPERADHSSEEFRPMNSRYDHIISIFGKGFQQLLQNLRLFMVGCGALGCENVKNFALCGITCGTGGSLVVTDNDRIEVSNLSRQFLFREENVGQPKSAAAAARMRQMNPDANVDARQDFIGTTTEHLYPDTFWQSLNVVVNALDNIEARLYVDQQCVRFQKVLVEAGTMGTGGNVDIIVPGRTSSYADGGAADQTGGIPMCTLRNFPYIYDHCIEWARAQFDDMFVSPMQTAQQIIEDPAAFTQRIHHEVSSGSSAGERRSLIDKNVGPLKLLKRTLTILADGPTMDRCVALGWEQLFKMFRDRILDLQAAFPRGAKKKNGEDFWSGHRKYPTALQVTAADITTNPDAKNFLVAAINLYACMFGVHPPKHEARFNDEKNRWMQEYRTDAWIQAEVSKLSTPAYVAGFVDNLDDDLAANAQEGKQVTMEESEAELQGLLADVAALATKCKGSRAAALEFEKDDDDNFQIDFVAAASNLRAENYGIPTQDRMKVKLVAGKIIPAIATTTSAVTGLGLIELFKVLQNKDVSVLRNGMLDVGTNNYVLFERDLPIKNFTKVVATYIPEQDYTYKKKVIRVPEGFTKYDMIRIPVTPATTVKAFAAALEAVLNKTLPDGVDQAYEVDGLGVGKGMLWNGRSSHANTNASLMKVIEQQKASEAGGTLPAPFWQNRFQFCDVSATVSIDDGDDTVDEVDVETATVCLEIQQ
In words: Leishmania donovani Ubiquitin Activating Enzyme (LdE1). Format: functional. The settings on record: 30 µM.

The target of assay [3] is Sialic acid-binding Ig-like lectin 9 (Homo sapiens) (UniProt Q9Y336). Put plainly: Hs-Siglec9 ALPHAscreen SOP 20170721. To be noted: 10 µM. A general note: Alpha assays give light when donor and acceptor beads are brought close together.
For assay [4], the system named is Trypanosoma cruzi. In words: Trypanosoma cruzi phosphomannomutase and mannose-1-phosphate guanylyltransferase assay. The assay is classed as functional. The settings on record: 10 µM.
Assay [5] addresses T2, Arginase-2, mitochondrial (Homo sapiens) (UniProt P78540).
T2 sequence (whole entry): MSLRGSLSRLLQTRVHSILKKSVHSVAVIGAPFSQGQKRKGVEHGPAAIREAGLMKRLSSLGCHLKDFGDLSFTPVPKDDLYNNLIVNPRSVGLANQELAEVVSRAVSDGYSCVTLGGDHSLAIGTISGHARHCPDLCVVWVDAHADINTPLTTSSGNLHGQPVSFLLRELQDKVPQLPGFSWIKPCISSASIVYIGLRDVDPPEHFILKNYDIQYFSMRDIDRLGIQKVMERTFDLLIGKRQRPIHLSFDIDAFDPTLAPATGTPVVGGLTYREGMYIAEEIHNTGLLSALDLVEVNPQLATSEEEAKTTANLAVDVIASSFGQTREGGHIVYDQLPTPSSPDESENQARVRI
In words: in vitro enzyme assay to detect the production of urea directly proportional to the activity of Arginase II. Also: in the data most compounds retested in dose-response had high values. The assay is classed as functional. To be noted: 33.3 µM.

Assay [6] has as its target T3, Proteasome subunit beta (Trypanosoma cruzi) (UniProt O96673).
T3 sequence (whole entry): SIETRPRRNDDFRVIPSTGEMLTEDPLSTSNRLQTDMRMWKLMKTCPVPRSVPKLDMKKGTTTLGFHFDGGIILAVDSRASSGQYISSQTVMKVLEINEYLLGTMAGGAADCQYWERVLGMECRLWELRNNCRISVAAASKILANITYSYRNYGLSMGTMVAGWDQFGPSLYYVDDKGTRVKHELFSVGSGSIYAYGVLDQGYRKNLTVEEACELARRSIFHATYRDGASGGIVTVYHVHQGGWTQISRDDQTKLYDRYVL
Put plainly: Trypanosoma cruzi proteasome chymotrypsin-like activity (TcProtChymo) assay. Also: in the data most compounds retested in dose-response had high values. The assay is classed as functional. The settings on record: 9.37 µM.

The species named for assay [7] is Homo sapiens. In words: To identify inhibition of the IFN signalling (Jak-Stat) pathway via expression of an eGFP reporter gene under the control of an IFN-stimulated response element (ISRE) containing MxA promoter. The assay is classed as functional. To be noted: 30 µM. A general note: Reporter assays use an easily measured gene product as a stand-in for the process of interest.

For assay [8], the target named is T4, Tyrosyl-tRNA synthetase, putative (Trypanosoma cruzi (strain CL Brener)) (UniProt Q4DSP6).
T4 sequence (whole entry): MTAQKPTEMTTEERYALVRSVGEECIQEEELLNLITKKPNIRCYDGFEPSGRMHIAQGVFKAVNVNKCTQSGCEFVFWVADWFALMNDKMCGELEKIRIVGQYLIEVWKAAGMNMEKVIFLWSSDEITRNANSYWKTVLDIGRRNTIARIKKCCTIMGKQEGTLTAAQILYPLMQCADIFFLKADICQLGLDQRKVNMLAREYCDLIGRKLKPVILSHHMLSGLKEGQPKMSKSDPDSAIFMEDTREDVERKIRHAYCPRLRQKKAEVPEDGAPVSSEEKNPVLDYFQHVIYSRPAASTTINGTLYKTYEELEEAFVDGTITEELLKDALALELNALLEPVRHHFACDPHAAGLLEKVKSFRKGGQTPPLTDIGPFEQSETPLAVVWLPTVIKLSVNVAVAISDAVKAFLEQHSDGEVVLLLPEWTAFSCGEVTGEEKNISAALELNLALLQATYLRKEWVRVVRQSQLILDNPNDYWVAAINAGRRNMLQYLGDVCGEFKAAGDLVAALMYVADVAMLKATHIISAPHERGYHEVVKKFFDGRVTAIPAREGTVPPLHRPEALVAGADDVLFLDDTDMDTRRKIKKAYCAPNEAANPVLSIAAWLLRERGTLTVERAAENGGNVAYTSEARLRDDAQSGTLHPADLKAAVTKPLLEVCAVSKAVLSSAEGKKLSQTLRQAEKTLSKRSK
Put plainly: Trypanosoma cruzi tyrosyl tRNA synthetase (TcYRS) _High Tyrosine SOP. Also: in the data most compounds retested in dose-response had high values. The settings on record: 30 µM. Format: functional.

Assay [9] concerns the target T4, Tyrosyl-tRNA synthetase, putative (Trypanosoma cruzi (strain CL Brener)). In words: Trypanosoma cruzi tyrosyl tRNA synthetase (TcYRS) SOP. The assay is classed as functional. The settings on record: 30 µM.
Assay [10] addresses Chromo domain-containing protein 1 (Saccharomyces cerevisiae (strain ATCC 204508 / S288c) (Baker's yeast)) (UniProt P32657). In words: ScCHD-1 Enzyme Inhibition Assay. Also: in the data most compounds retested in dose-response had high values. To be noted: 30 µM. The assay is classed as functional.

Chromo domain-containing protein 1 (Saccharomyces cerevisiae (strain ATCC 204508 / S288c) (Baker's yeast)), sequence (P32657 whole entry, the tested form may be a part): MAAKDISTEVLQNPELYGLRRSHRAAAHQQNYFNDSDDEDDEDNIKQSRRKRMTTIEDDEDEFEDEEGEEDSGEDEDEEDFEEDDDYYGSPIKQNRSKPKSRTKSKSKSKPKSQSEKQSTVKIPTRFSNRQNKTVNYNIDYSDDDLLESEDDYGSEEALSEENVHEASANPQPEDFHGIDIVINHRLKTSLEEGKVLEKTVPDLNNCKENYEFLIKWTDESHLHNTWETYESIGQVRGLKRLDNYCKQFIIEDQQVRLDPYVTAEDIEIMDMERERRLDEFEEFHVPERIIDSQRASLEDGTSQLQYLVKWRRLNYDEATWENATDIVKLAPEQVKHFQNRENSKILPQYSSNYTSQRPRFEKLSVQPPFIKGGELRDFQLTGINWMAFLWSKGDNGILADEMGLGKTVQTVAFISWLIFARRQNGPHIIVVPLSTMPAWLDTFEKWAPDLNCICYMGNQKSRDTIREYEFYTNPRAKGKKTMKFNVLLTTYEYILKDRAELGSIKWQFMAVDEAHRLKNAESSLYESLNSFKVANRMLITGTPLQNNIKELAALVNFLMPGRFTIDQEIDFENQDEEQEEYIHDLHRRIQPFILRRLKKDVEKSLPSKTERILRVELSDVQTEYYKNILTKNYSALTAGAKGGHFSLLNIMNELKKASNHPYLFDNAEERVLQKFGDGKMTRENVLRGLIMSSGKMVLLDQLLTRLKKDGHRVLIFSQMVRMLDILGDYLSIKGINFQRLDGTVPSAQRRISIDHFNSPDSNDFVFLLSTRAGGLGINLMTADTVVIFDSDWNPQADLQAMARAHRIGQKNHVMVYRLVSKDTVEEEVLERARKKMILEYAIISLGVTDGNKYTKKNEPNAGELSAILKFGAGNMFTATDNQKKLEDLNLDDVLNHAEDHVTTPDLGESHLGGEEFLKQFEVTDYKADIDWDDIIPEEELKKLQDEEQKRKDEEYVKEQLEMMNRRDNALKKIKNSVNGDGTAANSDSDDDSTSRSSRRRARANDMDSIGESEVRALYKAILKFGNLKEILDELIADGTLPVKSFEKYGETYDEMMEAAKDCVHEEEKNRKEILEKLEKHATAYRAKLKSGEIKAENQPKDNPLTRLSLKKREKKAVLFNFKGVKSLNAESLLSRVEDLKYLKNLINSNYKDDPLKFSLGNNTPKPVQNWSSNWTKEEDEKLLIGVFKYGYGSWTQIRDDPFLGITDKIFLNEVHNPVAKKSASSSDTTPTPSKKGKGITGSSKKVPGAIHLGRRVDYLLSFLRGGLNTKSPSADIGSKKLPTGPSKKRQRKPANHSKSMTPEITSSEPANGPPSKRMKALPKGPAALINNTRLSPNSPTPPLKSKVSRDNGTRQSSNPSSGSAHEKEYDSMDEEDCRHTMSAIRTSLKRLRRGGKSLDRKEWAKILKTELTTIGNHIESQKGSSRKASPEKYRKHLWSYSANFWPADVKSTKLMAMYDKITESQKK
Sialic acid-binding Ig-like lectin 9 (Homo sapiens), sequence (Q9Y336 whole entry): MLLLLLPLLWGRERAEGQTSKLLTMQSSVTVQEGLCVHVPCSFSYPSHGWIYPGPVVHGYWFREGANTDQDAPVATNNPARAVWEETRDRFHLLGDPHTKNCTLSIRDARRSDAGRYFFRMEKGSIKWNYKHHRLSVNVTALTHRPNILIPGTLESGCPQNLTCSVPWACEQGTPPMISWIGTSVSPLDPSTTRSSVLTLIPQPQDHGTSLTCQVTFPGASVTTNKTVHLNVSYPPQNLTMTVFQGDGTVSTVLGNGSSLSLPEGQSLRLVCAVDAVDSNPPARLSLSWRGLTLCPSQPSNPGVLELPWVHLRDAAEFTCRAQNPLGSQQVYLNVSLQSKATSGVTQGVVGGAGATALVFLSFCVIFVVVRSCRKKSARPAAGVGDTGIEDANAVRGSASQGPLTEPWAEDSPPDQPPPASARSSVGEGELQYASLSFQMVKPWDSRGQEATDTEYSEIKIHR
Protein translocase subunit SecA (Escherichia coli (strain K12)), sequence (P10408 whole entry): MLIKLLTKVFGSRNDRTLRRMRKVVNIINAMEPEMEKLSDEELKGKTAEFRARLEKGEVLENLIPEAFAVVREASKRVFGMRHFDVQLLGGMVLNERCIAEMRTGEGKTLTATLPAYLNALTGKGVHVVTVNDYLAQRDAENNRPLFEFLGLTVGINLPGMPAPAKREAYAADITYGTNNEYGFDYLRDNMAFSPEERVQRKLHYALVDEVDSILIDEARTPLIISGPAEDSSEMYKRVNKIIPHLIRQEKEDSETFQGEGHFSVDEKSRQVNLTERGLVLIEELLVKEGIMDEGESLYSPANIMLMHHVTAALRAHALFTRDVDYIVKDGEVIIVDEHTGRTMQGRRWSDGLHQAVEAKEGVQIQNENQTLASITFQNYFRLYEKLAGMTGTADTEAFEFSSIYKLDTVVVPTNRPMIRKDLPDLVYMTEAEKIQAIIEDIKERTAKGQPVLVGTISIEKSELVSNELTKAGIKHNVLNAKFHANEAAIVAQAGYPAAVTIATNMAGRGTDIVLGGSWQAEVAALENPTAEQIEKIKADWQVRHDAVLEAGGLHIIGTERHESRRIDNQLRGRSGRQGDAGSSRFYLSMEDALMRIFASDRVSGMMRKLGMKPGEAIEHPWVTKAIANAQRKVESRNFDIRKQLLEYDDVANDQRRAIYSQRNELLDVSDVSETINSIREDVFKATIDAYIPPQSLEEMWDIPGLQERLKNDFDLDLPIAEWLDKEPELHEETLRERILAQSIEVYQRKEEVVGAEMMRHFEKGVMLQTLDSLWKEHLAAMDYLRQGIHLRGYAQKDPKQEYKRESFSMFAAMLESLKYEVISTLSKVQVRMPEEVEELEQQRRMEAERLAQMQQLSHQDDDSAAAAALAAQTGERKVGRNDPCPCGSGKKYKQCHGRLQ

Take `NC(=O)CC1CCN(C(=O)NCc2ccccc2-n2cccn2)CC1`: the Percent Effect in [1] is -5.04%; in assay [2], 21.3%; in assay [3] it was 5.25%; in assay [4], -0.602%; in assay [5], -1.77%; in [6], 9.41%. Moreover, the Percent Effect is 15% in assay [7], 7.89% in [8], 15.4% in assay [9] and -10.3% in assay [10].

For `Cc1[nH]ccc1C(=O)N1CCCC(c2nccn2Cc2cscn2)C1` (stereo not given), the Percent Effect was -7.46% in assay [1]; -5.41% in assay [2]; 27.9% in assay [3]; 9.99% in assay [4]; 57% in assay [5]; 15.2% in assay [6]. The Percent Effect in assay [7] is 8.11%; in [8] it was 7.98%; in assay [9], 17.1%; in assay [10], -3.33%.

In the case of `CCNC(=O)N1CCN(C(=O)c2cc(Cl)cc3cccnc23)CC1`, the Percent Effect is -1.06% in assay [1]; 0% in assay [2]; 3.31% in assay [3]; -1.03% in [4]; 3.28% in assay [5]; 7.93% in assay [6]. In addition, the Percent Effect in assay [7] is 6.48%; in assay [8], -0.478%; in assay [9], -1.21%; in [10], 2.64%.

Turning to `O=C(NCCn1ccnc1)N1CCCC1c1ccsc1` (stereo not given), the Percent Effect in assay [1] was -1.45%; in [2], 10.3%; in [3] it was -12.8%; in [4], 8.73%; in assay [5], 1.64%; in assay [6], 17.7%. Moreover, the Percent Effect in assay [7] is -7.37%; in [8] it was 6.22%; in [9], 20.5%; in [10], -4.56%.

Regarding `CN(C)S(=O)(=O)N1CC[C@]2(C[C@H](Oc3cccnc3)CO2)C1`, the Percent Effect was -2.88% in assay [1]; 14.3% in assay [2]; -1.9% in assay [3]; 1.66% in assay [4]; 8.91% in assay [5]; 23.7% in [6]. For the same compound, the Percent Effect in assay [7] was 1.15%; in assay [8] it was 11.1%; in assay [9], 15.4%; in assay [10], -4.29%.

Regarding `CC(C)c1ncncc1C(=O)NCCN1CCCS1(=O)=O`, the Percent Effect is -3.82% in assay [1]; 5.13% in assay [2]; -1.57% in [3]; 7.98% in [4]; 3.69% in assay [5]; 3.5% in assay [6]. Besides, the Percent Effect in assay [7] was 1.77%; in assay [8], 1.44%; in assay [9], 10.8%; in assay [10], 1.18%.

Turning to `O=C(CN1CCCC(c2ccc(C(=O)O)cc2)C1)NC1CC1` (stereo not given), the Percent Effect in assay [1] is -9.44%; in [2], 5.41%; in assay [3], 8.6%; in [4], 7.08%; in assay [5] it was 8.04%; in assay [6], 1.2%. Further, the Percent Effect in [7] was -14.3%; in assay [8], 6.92%; in assay [9], 12.2%; in assay [10], -1.84%.

As to `CC(C)c1ncc(S(C)(=O)=O)c(C2CCCNC2)n1` (stereo not given), the Percent Effect in [1] is -5.26%; in assay [2], 10.8%; in assay [3], 16.7%; in [4], 6.11%; in [5] it was 14.3%; in assay [6], 3.94%. The Percent Effect in [7] is -1.56%; in assay [8], 6.92%; in assay [9] it was 17.1%; in [10], -3.61%.

Take `COCC(=O)N1CC[C@@H](O)[C@@H]1Cc1ccccc1`: the Percent Effect in [1] is -2.38%; in assay [2], 3.9%; in [3], -3.29%; in assay [4], 1.27%; in [5], -4.45%; in [6], 6.27%. The Percent Effect in assay [7] is -19.5%; in assay [8], -5.79%; in assay [9] it was 0%; in assay [10], -0.374%.

Consider `Cc1cc(CNc2cc(Cl)ccc2OCCS(C)(=O)=O)no1`, for which the Percent Effect in assay [1] is -0.942%; in assay [2], 5.13%; in [3] it was -13.6%; in assay [4] it was 7.42%; in [5] it was -1.23%; in assay [6], -4.01%. Also, the Percent Effect in assay [7] is -4.69%; in assay [8], 2.39%; in assay [9], 10.8%; in [10] it was 0.127%.

Turning to `COCC1CN(CC2CC2)Cc2nn(C)cc21` (stereo not given), the Percent Effect in [1] is -8.74%; in assay [2], -1.3%; in assay [3] it was -2.43%; in assay [4], -6.91%; in assay [5], 2.02%; in assay [6], 10.5%. Also, the Percent Effect in [7] was 4.75%; in assay [8], 1.58%; in assay [9], -5.13%; in [10], -3.01%.

In the case of `CSc1ccccc1C(C(=O)O)N1CCN(Cc2ccccn2)CC1` (stereo not given), the Percent Effect was -6% in assay [1]; 13.5% in assay [2]; 6.14% in [3]; 9.21% in [4]; 60.5% in assay [5]; 10.8% in assay [6]. Further, the Percent Effect in [7] is 14.2%; in assay [8] it was 6.92%; in assay [9], 19.5%; in assay [10], 0.128%.
